# From PubChem BioAssay (NCATS)
# Where “and” joins values, the source holds several entries; their conditions need not be identical. Equal entries are not always repeated. Records with an inconclusive call do not appear. Where a structure was tested more than once in an assay, its records may differ in their call. Calls of active or inactive are those of the source. Unless noted, calls come from the whole dose curve; as a rule, active = well fitted curve in the direction sought with a large enough effect; inconclusive = small, poorly fitted or top-dose-only effect, or another doubt; inactive = no such curve, though single readings can be large; an effect the other way counts as inactive or inconclusive.
# Tests used:
# [1] = target: T1, Hexokinase-4 (Homo sapiens) + Glucokinase regulatory protein (Homo sapiens) (UniProt P35557+Q14397); assay: qHTS assay for inhibitors of recombinant human GCK-GKRP interaction: ADP-Glo assay (AID 743206);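 note: plate controls were DMSO plus enzyme for no effect and no enzyme for full effect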
# T1 sequence (P35557 whole entry, looked up): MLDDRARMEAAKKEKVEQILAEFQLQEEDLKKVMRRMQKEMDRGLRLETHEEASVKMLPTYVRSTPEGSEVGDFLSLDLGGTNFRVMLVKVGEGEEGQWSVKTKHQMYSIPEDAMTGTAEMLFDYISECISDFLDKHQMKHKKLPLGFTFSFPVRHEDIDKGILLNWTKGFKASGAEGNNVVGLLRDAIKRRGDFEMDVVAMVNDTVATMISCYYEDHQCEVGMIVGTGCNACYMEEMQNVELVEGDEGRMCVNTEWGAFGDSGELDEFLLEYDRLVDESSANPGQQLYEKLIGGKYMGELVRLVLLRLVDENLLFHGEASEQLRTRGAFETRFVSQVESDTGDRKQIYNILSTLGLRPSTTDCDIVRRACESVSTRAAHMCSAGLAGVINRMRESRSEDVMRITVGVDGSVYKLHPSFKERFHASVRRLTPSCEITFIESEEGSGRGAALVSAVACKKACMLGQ
# T1 sequence (Q14397 whole entry, looked up): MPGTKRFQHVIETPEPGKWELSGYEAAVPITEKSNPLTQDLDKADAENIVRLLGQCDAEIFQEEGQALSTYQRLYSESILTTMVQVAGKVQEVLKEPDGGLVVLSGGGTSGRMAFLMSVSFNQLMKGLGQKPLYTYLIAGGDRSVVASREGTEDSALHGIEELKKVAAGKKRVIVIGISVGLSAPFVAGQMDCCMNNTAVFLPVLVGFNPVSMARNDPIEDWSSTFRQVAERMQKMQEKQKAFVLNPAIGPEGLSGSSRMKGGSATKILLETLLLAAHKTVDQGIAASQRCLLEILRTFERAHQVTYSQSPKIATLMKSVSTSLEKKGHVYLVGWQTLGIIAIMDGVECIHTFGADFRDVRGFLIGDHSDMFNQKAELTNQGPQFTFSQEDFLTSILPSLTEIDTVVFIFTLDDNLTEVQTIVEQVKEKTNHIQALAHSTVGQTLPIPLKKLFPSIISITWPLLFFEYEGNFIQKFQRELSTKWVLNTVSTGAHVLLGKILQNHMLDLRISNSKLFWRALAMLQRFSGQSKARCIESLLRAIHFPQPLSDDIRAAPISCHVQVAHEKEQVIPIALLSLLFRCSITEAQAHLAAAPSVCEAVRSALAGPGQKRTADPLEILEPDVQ
# Summary of the method: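 Pin-transferred compounds meet a 15 nM GST-GCK/15 nM FLAG-GKRP/2 uM S6P mix (dispense concentrations). ATP is then added to 0.4 mM final with 5 mM glucose, and the reaction runs 60 min at room temperature. ADP is quantified luminescently.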
# [2] = target: T1, Hexokinase-4 (Homo sapiens) + Glucokinase regulatory protein (Homo sapiens); assay: qHTS assay for inhibitors of recombinant human GCK-GKRP interaction: HTRF assay (AID 743207);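 note: 0% = DMSO with GCK present and -100% = DMSO wells lacking GCK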
# Summary of the method: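 HTRF read-out (ex 320 nm; 615/665 nm emission) after 60 min RT equilibration of 5 nM GST-GCK, 5 nM FLAG-GKRP, 2 uM S6P, compound and anti-FLAG/anti-GST detection antibodies; signal normalized between DMSO wells with and without GCK.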
# [3] = qHTS Assay for Identifying Gametocytocidal Compounds (AID 743244); note: potency is the fitted concentration of half-maximal effect;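 for max response: % is set by controls: 0 for no effect and ±100 for the full control effect; actives lower the fluorescent signal which means gametocytes are killed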; conditions: P. falciparum 3D7 stage III-V gametocytes, alamarBlue, 72 h; max response: stronger effect = lower value
# Summary of the method: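 Fluorescence at Ex 525/Em 598 nm, recorded 24 h after alamarBlue addition, reports residual metabolic activity of 3D7 gametocytes (stages III–V) following 72 h compound exposure at 37 °C, 5% CO2.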
# [4] = qHTS assay for cell viability of HEK293 cells (AID 743288); conditions: ATP luminescence (CellTiter-Glo), 18 h; max response: stronger effect = lower value; note: % is set by controls: 0 for no effect and ±100 for the full control effect; nearly all actives have a fitted effect of over 50% in size
# Summary of the method: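 ATP luminescence (CellTiter-Glo) reports metabolically competent cell number after parental HEK293 cells, 2,000/well, were treated with DMSO-dissolved compounds for 18 h at 37 C; reagent incubation 30 min, room temperature.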
# [5] = qHTS assay for cell viability of the p53RE-bla HCT-116 cell line (AID 743292); note: % is set by controls: 0 for no effect and ±100 for the full control effect; nearly all actives have a fitted effect of over 55% in size
# Summary of the method: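 Compound-exposed HCT-116 (p53RE-bla) cells, 4,000 per well, were kept 16 h at 37 C following a 5 h preincubation. Cell number was estimated from total ATP by CellTiter-Glo luminescence read after 30 min at room temperature.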
# [6] = qHTS profiling of the MIPE4 collection as inhibitors of Plasmodium falciparum (3D7) proliferation (AID 743344; call rule not given here;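 note: scaled between DMSO vehicle wells and 0.29 µM artemisinin as full inhibition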); conditions: P. falciparum 3D7 in erythrocytes, SYBR Green DNA fluorescence, 72 h; at 28.5 µM (top of the series) unless noted
# Summary of the method: (§1)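 Parasite DNA was quantified by SYBR Green I fluorescence (ex 485, em 535 nm) after overnight lysis in saponin/Triton buffer at room temperature. Cultures at 0.3% parasitemia and 2.5% hematocrit were first exposed to compound for 72 h at 37 C; signals were normalised to artemisinin (0.29 uM) and vehicle wells.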
# [7] = qHTS profiling of the MIPE4 collection as inhibitors of Plasmodium falciparum (DD2) proliferation (Rep 2) (AID 743346; call rule not given here); conditions: P. falciparum Dd2 in erythrocytes, SYBR Green DNA, 72 h; at 28.5 µM (top of the series) unless noted
# Summary of the method: as §1
# [8] = qHTS profiling of the MIPE4 collection as inhibitors of Plasmodium falciparum (HB3) proliferation (AID 743347; call rule not given here;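 note: plate controls were DMSO vehicle wells for no effect and artemisinin wells for full effect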); conditions: P. falciparum HB3 in erythrocytes, SYBR Green DNA, 72 h; at 28.5 µM (top of the series) unless noted
# Summary of the method: as §1
# [9] = High-throughput drug toxicity screening in the BPDCN cell line Gen2.2 (AID 1224824; call rule not given here;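 note: cells exposed to compounds for 48 h before reading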); conditions: Gen2.2 BPDCN cells; at 45.8 µM (top of the series) unless noted
# Summary of the method: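 CellTiter-Glo luminescence after 48 h compound exposure of Gen2.2 cells; percent activity set with DMSO as 100% and bortezomib (9.2 uM final) as 0%. Cells seeded at 500 per well, RPMI + 10% FBS, 37 °C.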
# [10] = High-throughput drug toxicity screening in the BPDCN cell line Cal-1 (AID 1224825; call rule not given here); conditions: Cal-1 BPDCN cell viability, qHTS; at 45.8 µM (top of the series) unless noted
# Summary of the method: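 CellTiter-Glo luminescence after 48 h compound exposure; percent activity scaled with DMSO as 100% and bortezomib (9.2 uM final) as 0%. Cal-1 cells seeded at 500/well in RPMI, 10% FBS, no phenol red.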
# [11] = qHTS assay for measurement of the activity of small molecule inhibitors on Zika virus induced Caspase-3 activity in human iPSC derived neural progenitor cells (hNPCs) (AID 1224857); note: nearly all actives have a fitted effect of over 65% in size; note: potency is the fitted concentration of half-maximal effect
# Summary of the method: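 Zika virus (2 FFU/cell) infection of human iPSC-derived NPCs, 6 h, following 1 h compound preincubation. Read-out: Caspase-Glo 3/7 luminescence.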
# [12] = qHTS assay for measurement of the activity of small molecule inhibitors on Zika virus induced Caspase-3 activity in human astrocytoma cells (AID 1224859);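 note: plate controls were ZIKV-infected untreated cells for no effect and uninfected cells for full effect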
# Summary of the method: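 Caspase activation in ZIKV-infected SNB-19 cells (2 FFU/cell, 6 h) measured by Caspase-Glo 3/7 luminescence after 30 min RT; compound pre-incubated 1 h; normalised to uninfected and infected controls.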
# [13] = qHTS Screen of the MIPE 4.0 Collection Against Ewings Sarcoma (RDES) (AID 1259252); note: nearly all actives have a fitted effect of over 35% in size; note: potency is the fitted concentration of half-maximal effect
# Summary of the method: (§2)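 Dose series incubated 48 h with cells in RPMI plus 5% FBS, glutamine and penicillin/streptomycin; cell viability then quantified via CellTiter-Glo.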
# [14] = qHTS Screen of the MIPE 4.0 Collection Against Ewings Sarcoma (EW8) (AID 1259255); note: nearly all actives have a fitted effect of over 35% in size; note: potency is the fitted concentration of half-maximal effect;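 for viability: 100% = DMSO-treated cells and 0% = medium-only wells without cells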
# Summary of the method: as §2
# [15] = qHTS Screen of the MIPE 4.0 Collection Against Ewings Sarcoma (TC71) (AID 1259253); note: nearly all actives have a fitted effect of over 40% in size; note: potency is the fitted concentration of half-maximal effect
# Summary of the method: as §2
# [16] = qHTS Screen of the MIPE 4.0 Collection Against Ewings Sarcoma (TC32) (AID 1259256); note: nearly all actives have a fitted effect of over 45% in size; note: potency is the fitted concentration of half-maximal effect
# Summary of the method: as §2
# [17] = qHTS profiling of the MIPE4 collection as inhibitors of Plasmodium falciparum (DD2) proliferation (AID 743345; call rule not given here); conditions: P. falciparum Dd2 in erythrocytes, SYBR Green DNA, 72 h; at 28.5 µM (top of the series) unless noted
# Summary of the method: as §1
# [18] = qHTS profiling for inhibitors of Plasmodium falciparum (3D7) proliferation (AID 743322);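 note: infected erythrocytes exposed to compound for 72 h before lysis; 100% = DMSO vehicle wells and 0% = 0.29 µM artemisinin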; conditions: P. falciparum 3D7 proliferation, at 28.7 µM (top of the series)
# Summary of the method: as §1
# [19] = qHTS profiling for inhibitors of Plasmodium falciparum (DD2) proliferation (AID 743323; call rule not given here); conditions: at 28.7 µM (top of the series), lower = more inhibition
# Summary of the method: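 Parasite DNA quantified by SYBR Green fluorescence (ex 485, em 535 nm) after saponin/Triton lysis and overnight dark incubation. Cultures: 0.3% parasitemia, 2.5% hematocrit, 72 h, 37 C; data scaled between DMSO and 0.29 uM artemisinin.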
# [20] = qHTS profiling for inhibitors of Plasmodium falciparum (HB3) proliferation (AID 743324); conditions: Plasmodium falciparum HB3 blood-stage proliferation; at 28.7 µM (top of the series);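 note: 100% = DMSO vehicle wells and 0% = artemisinin-treated control wells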
# Summary of the method: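 SYBR Green fluorescence (485 ex/535 em) of lysed cultures, incubated overnight at room temperature in the dark, quantifies parasite DNA. Infected erythrocytes at 0.3% parasitemia and 2.5% hematocrit were exposed 72 h; values normalized to DMSO and 0.29 uM artemisinin controls.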
structure (smiles),measurement,setting,value
COc1ccc2c(c1)c(CC(=O)O)c(C)n2C(=O)c1ccc(Cl)cc1,Potency,[1],inactive
same,Potency,[2],inactive
same,max response,[3],2.39% (inactive) and 17.2% (inactive)
same,max response,[4],11.9% (inactive) and -6.39% (inactive)
same,Potency,[5],inactive
same,"parasite growth, % of DMSO control",[6],55.7%
same,"parasite growth, % of control (lower = inhibition)",[7],127%
same,"growth, % of control",[8],83.6%
same,"cell viability, % of control (lower = more cytotoxic)",[9],127%
same,viability (% of control),[10],104%
same,Potency,[11],inactive
same,Potency,[12],inactive
same,Potency,[13],14.8 µM (active)
same,Potency,[14],inactive
COc1ccccc1OCC(O)CN1CCN(CC(=O)Nc2c(C)cccc2C)CC1 (stereo unspecified),Potency,[1],inactive
same,Potency,[2],inactive
same,max response,[3],19.4% (inactive) and 42.5% (inactive)
same,"parasite growth, % of DMSO control",[6],126%
same,"parasite growth, % of control (lower = inhibition)",[7],193%
same,"growth, % of control",[8],101%
same,"cell viability, % of control (lower = more cytotoxic)",[9],126%
same,viability (% of control),[10],18.6%
same,Potency,[11],inactive
same,Potency,[12],inactive
same,Potency,[13],inactive
same,Potency,[15],inactive
same,Potency,[14],inactive
same,Potency,[16],inactive
NCCS(=O)(=O)O,Potency,[1],inactive
same,Potency,[2],inactive
same,max response,[3],-8.78% (inactive) and 22.4% (inactive)
same,max response,[4],10.5% (inactive)
same,Potency,[5],inactive
same,"parasite growth, % of DMSO control",[6],102%
same,"parasite growth, % of control (lower = inhibition)",[7],90.9%
same,"growth, % of control",[8],110%
same,"cell viability, % of control (lower = more cytotoxic)",[9],573%
same,viability (% of control),[10],133%
same,Potency,[11],inactive
same,Potency,[12],inactive
same,Potency,[13],inactive
same,Potency,[15],inactive
same,Potency,[14],inactive
CCOC(=O)C(C)(C)Oc1ccc(Cl)cc1,Potency,[1],inactive
same,Potency,[2],inactive
same,max response,[3],9.62% (inactive) and 0.495% (inactive)
same,max response,[4],-5.02% (inactive)
same,Potency,[5],inactive
same,"parasite growth, % of DMSO control",[6],92.7%
same,"parasite growth, % of control (lower = inhibition)",[7],78%
same,"growth, % of control",[8],104%
same,"cell viability, % of control (lower = more cytotoxic)",[9],163%
same,viability (% of control),[10],22.1%
same,Potency,[11],inactive
same,Potency,[12],inactive
same,Potency,[13],inactive
same,Potency,[15],inactive
same,Potency,[16],inactive
Clc1ccc2nsnc2c1NC1=NCCN1,Potency,[1],inactive
same,Potency,[2],inactive
same,max response,[3],11.7% (inactive) and 4.37% (inactive)
same,"parasite growth, % of DMSO control",[6],73.6%
same,"parasite growth remaining, % of DMSO control (lower = more inhibition)",[17],98.6%
same,"parasite growth, % of control (lower = inhibition)",[7],45.7%
same,"growth, % of control",[8],67.7%
same,"cell viability, % of control (lower = more cytotoxic)",[9],64.1%
same,viability (% of control),[10],57%
same,Potency,[11],inactive and 20.9 µM (active)
same,Potency,[12],inactive
same,Potency,[13],inactive
same,Potency,[15],inactive
same,Potency,[14],inactive
same,Potency,[16],inactive
Fc1ccc([C@@H]2CCNC[C@H]2COc2ccc3c(c2)OCO3)cc1,Potency,[1],inactive
same,Potency,[2],inactive
same,Potency,[3],12.6 µM (active) and 1.12 µM (active)
same,"parasite growth, % of DMSO control",[6],35.7%
same,"parasite growth remaining, % of DMSO control (lower = more inhibition)",[17],39.5%
same,"parasite growth, % of control (lower = inhibition)",[7],34.6%
same,"growth, % of control",[8],58.5%
same,"cell viability, % of control (lower = more cytotoxic)",[9],66.2%
same,viability (% of control),[10],79%
same,Potency,[11],inactive
same,Potency,[12],inactive
same,Potency,[13],inactive
same,Potency,[15],18.7 µM (active)
CC1(CN2CCC(n3c(=O)[nH]c4ccccc43)CC2)OCc2ccccc2-n2cccc21 (stereo unspecified),max response,[3],-18.7% (inactive) and -2.64% (inactive)
same,remaining parasite growth % (stronger effect = lower value),[18],21.2%
same,"activity, percent of control",[19],17.6%
same,"remaining proliferation (% of control), lower = more inhibition",[20],0.0183%
same,"parasite growth, % of DMSO control",[6],10.9%
same,"parasite growth, % of control (lower = inhibition)",[7],11%
same,"growth, % of control",[8],7.33%
same,"cell viability, % of control (lower = more cytotoxic)",[9],137%
same,viability (% of control),[10],102%
same,Potency,[11],inactive
same,Potency,[12],inactive
same,Potency,[13],16.6 µM (active)
same,Potency,[15],16.6 µM (active)
same,Potency,[14],14.8 µM (active)
same,Potency,[16],14.8 µM (active)
